Only some compounds are listed: those with a hit (about 1.6% of all), similar ones and a draw of the others.
KCNQ2 enhance: potentiators of rat KCNQ2 potassium channel; O88943; CHO-K1 KCNQ2, FluxOR thallium flux fluorescence; hits give high values; B-score at 10 µM; 310,000 compounds, 0.54% hits;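 active = fluorescence ratio B-score at least 3 SD of library B-scores, with initial fluorescence B-score within 3 of them, cut at about 5.3 in these data; same plate scores as AID 2156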;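 also: B-score of peak minus minimum over baseline fluorescence ratio after K+ and Tl+ stimulus; positive B-score means potentiation of KCNQ2 with more thallium influx and brighter signal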
Target sequence (O88943 whole entry, looked up): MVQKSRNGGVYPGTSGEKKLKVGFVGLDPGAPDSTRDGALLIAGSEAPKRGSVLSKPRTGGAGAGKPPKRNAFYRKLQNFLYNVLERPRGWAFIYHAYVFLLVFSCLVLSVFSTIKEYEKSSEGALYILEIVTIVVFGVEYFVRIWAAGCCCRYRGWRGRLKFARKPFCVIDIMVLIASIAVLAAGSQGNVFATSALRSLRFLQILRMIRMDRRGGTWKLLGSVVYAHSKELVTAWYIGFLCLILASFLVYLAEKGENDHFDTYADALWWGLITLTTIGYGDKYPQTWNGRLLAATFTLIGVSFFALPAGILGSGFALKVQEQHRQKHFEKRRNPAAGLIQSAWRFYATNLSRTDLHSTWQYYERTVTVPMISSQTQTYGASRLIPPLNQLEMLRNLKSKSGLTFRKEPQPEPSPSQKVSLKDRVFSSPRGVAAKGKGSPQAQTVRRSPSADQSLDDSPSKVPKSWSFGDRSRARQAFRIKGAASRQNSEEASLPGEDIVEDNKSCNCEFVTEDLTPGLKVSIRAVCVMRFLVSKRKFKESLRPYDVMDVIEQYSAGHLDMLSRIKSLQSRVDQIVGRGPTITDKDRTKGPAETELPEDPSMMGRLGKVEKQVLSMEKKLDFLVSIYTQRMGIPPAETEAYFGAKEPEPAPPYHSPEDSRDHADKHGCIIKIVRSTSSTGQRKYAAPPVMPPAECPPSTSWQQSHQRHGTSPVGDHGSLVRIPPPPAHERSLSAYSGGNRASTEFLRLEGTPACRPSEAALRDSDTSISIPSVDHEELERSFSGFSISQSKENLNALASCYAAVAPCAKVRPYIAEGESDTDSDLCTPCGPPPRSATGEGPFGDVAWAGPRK
KCNQ2 block: KCNQ2 (rat) channel inhibition; AID 2156; B-score at 10 µM; 310,000 compounds, 1.1% hits; CHO-K1 KCNQ2, FluxOR thallium flux, 20 min; hits give low values; O88943;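 active = fluorescence ratio B-score at most minus 3 library SDs, with starting brightness B-score within 2 library SDs, cut at about -5.5 in these data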
Kir21 conf inh: confirmation of mouse Kir2.1 potassium channel inhibitors; shares compounds with KCNQ2 enhance; Kir2.1-expressing cells, FluxOR thallium flux fluorescence; hits give low values; Tl flux remaining, % of negative control (hits give low values), % at 10 µM; 2,300 compounds, 41% hits;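 active = Primary-screen hit whose thallium flux fell at least 3 control SD below untreated wells in both duplicates, with normal baseline fluorescence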;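 also: 0% = blank wells without stimulus and 100% = stimulated no-compound controls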
HEK293 Tl flux: parental HEK293 activity in Kir2.1 inhibitor counter-screen; 2,300 compounds, 19% hits; shares compounds with KCNQ2 enhance; FluxOR signal as % of negative control (100 = no effect), % at 10 µM; parental HEK293 cells, FluxOR thallium flux fluorescence; 0% = unstimulated blank wells;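 active = dye signal at least 3 control SD above or below untreated wells in both duplicates, raw fluorescence within 3, either direction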;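 also: percent is based on the flux ratio of peak minus minimum fluorescence over baseline F0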
CHO-K1 Tl ctr: parental CHO-K1 activity in KCNQ2 potentiator counter-screen; shares compounds with KCNQ2 enhance; parental CHO-K1 cells, FluxOR thallium flux fluorescence; zero = vehicle mean+3SD, 100% = vehicle-minus-blank window; activity increase over 3SD of controls, % at 10 µM; 1,200 compounds, 43% hits;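 active = signal rise of at least 3 SD above the untreated control mean, in both duplicate wells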;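 also: counter screen of KCNQ2 potentiator hits so any rise reflects channel-independent effects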
KCNQ1 sel pot: human KCNQ1 counter-target activity of KCNQ2 potentiators | activation over 3SD threshold, % at 10 µM | CHO KCNQ1 stable, FluxOR thallium flux fluorescence; beyond 3SD, as % of vehicle-control signal | 1,200 compounds, 28% hits | shares compounds with KCNQ2 enhance;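 active = fluorescence ratio rise of at least 3 SD of vehicle wells above their mean, in both replicate wells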;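 also: 0% = vehicle mean plus 3 SD and 100% = vehicle minus unstimulated blank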
KCNQ2 pot confirm: rat KCNQ2 channel potentiator confirmation | shares compounds with KCNQ2 enhance | AID 2287 | 1,200 compounds, 68% hits | CHO-KCNQ2 cells, FluxOR thallium flux fluorescence | potentiation, less the hit threshold, % at 10 µM;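 active = fluorescence ratio rising 3 SD or more over the vehicle control mean in both replicates, plus primary screen hit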;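 also: peak minus minimum thallium fluorescence divided by baseline after K/Tl stimulus; 0% = vehicle mean plus 3 SD and 100% = vehicle minus unstimulated blank difference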
Kir21 spec: tests whether KCNQ2 potentiators also affect mouse Kir2.1; AID 2345; activity over 3SD threshold, % at 10 µM; shares compounds with KCNQ2 enhance; HEK293 Kir2.1, FluxOR thallium flux fluorescence; 1,200 compounds, 2% hits;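 active = fluorescence ratio rise of at least 3 SD above the vehicle-control mean, seen in both replicates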;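 also: 0% = vehicle mean plus 3 SD and 100% = vehicle minus no-stimulus blank window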
KCNQ2 W236L pot: rat KCNQ2 W236L mutant potentiation by KCNQ2 potentiators | 940 compounds, 10% hits | AID 2558 | CHO KCNQ2-W236L, automated patch clamp current | shares compounds with KCNQ2 enhance | current increase over 3SD of negative controls (%), hits give high values, % at 25 µM;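 active = current increase at least 3 SD of the untreated controls above them in both duplicate recordings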
The depositor's hits bear a star.

Screening Fc1cccc2sc(Nc3nnc(-c4ccccc4)o3)nc12 returned KCNQ2 enhance 26*, KCNQ2 block inactive, Kir21 conf inh inactive, HEK293 Tl flux 449%*, CHO-K1 Tl ctr 1.3*, KCNQ1 sel pot -21, KCNQ2 pot confirm 62*, Kir21 spec 1.1* and KCNQ2 W236L pot inactive.
CCCN1CCC2(CC1)NC(C(=O)O)Cc1c2[nH]c2ccccc12 (configuration not stated) was read as KCNQ2 block inactive.
For Cc1ccc(C2(CCNCc3ccco3)CCOC(C(C)C)C2)cc1 (configuration not stated) the results were KCNQ2 block inactive.
Screening COC(=O)COc1ccc(S(=O)(=O)NCc2ccc3c(c2)OCO3)cc1C returned KCNQ2 block inactive.
Screening CC(C)(C)c1ccc(OCC(=O)NNC(=S)NC(=O)c2ccco2)c(Br)c1 returned KCNQ2 block inactive.
For CCCN(CCC)C(=S)NC(=O)c1ccc(Cl)cc1Cl the results were KCNQ2 enhance 16*, KCNQ2 block inactive, Kir21 conf inh inactive, HEK293 Tl flux 394%*, CHO-K1 Tl ctr -13, KCNQ1 sel pot -3, KCNQ2 pot confirm 67*, Kir21 spec -11 and KCNQ2 W236L pot inactive.
For Cc1ccc(N2CCN(S(=O)(=O)c3c(C)nc4scc(C)n4c3=O)CC2)c(C)c1 the results were KCNQ2 enhance 2.1 and KCNQ2 block inactive.
Screening CCOc1ccc(OCC(O)CNC2CCN(Cc3ccccc3)CC2)cc1 (configuration not stated) returned KCNQ2 enhance 0.8 and KCNQ2 block inactive.
For CCOC(=O)c1ccc(NC(=O)C2CC3CCC2C3)cc1 (configuration not stated) the results were KCNQ2 enhance 1.3 and KCNQ2 block inactive.
For COC(=O)C1=C(C)N(CCCCCC(=O)O)C(=O)NC1c1ccccc1 (configuration not stated) the results were KCNQ2 block inactive.
`CCOc1ccc(C(C)=O)cc1CSc1nnnn1-c1ccc(O)cc1` gave KCNQ2 block inactive, Kir21 conf inh 62%* and HEK293 Tl flux inactive.
`Oc1ccc(Nc2nc(NCC3CCCO3)c3ccccc3n2)cc1` (configuration not stated) gave KCNQ2 block inactive, Kir21 conf inh inactive and HEK293 Tl flux inactive.
For O=C(CC1C(=O)NCCN1Cc1c(F)cccc1Cl)NCCCn1cccn1 (configuration not stated) the results were KCNQ2 block inactive.
For CCOC(=O)c1cc(NC(=O)N2CCCCC2)c(C)nc1C the results were KCNQ2 enhance 1.1 and KCNQ2 block inactive.
For O=C(COC(=O)C1CCC(=O)N1)Nc1ccc(Oc2ccccc2)cc1 (configuration not stated) the results were KCNQ2 enhance 7.6*, KCNQ2 block inactive, Kir21 conf inh inactive, HEK293 Tl flux inactive, CHO-K1 Tl ctr 2.8*, KCNQ1 sel pot -28, KCNQ2 pot confirm -13 and Kir21 spec -31.
`COc1cc(C(C[N+](=O)[O-])c2c(N)n(C)c(=O)n(C)c2=O)ccc1O` (configuration not stated) gave KCNQ2 block inactive.
`CCOC(=O)CC(NS(=O)(=O)c1ccc2[nH]c(=O)sc2c1)c1ccc(C)cc1` (configuration not stated) gave KCNQ2 block inactive.
For CC(/C=C1\SC(=S)N(NS(=O)(=O)c2ccccc2)C1=O)=C\c1ccccc1 the results were KCNQ2 enhance 12*, KCNQ2 block inactive, Kir21 conf inh inactive, HEK293 Tl flux 260%*, CHO-K1 Tl ctr 0.8*, KCNQ1 sel pot 63*, KCNQ2 pot confirm 56*, Kir21 spec -27 and KCNQ2 W236L pot inactive.
For CCC1CCC(NC(=O)Nc2cccc(OC)c2)CC1 (configuration not stated) the results were KCNQ2 block inactive.
For Cc1ccccc1C(=O)NNC(=O)C(=O)Nc1cccc(Cl)c1C the results were KCNQ2 enhance 14*, KCNQ2 block inactive, Kir21 conf inh inactive, HEK293 Tl flux 275%*, CHO-K1 Tl ctr -6, KCNQ1 sel pot -23, KCNQ2 pot confirm 21*, Kir21 spec -39 and KCNQ2 W236L pot inactive.
`Cc1nc(SCC(=O)N2CCN(c3ccccc3)CC2)n[nH]1` gave KCNQ2 block inactive.
`CNCCCCOc1ccccc1Cc1ccccc1` gave KCNQ2 block inactive, Kir21 conf inh 28%* and HEK293 Tl flux inactive.
CC(C)(C)C(=O)Nc1c2c(nn1-c1ccc(F)cc1)CSC2 was read as KCNQ2 enhance 0.03 and KCNQ2 block inactive.
CN1CCc2c(n(CC(O)CNCc3ccccc3)c3ccccc23)C1=O (configuration not stated) was read as KCNQ2 block inactive, Kir21 conf inh 72%* and HEK293 Tl flux inactive.
Screening CSc1ccccc1NC(=O)CN(c1cc(C)cc(C)c1)S(C)(=O)=O returned KCNQ2 block inactive.
`O=C(Oc1c(Cl)cc(Cl)c2cccnc12)c1cccs1` gave KCNQ2 enhance 11*, KCNQ2 block inactive, Kir21 conf inh inactive, HEK293 Tl flux inactive, CHO-K1 Tl ctr -5, KCNQ1 sel pot -38, KCNQ2 pot confirm -34 and Kir21 spec -41.
`Cc1c(Br)cc(C(=O)OC2CCN(C)CC2)c(C)c1C` gave KCNQ2 enhance 0.45, KCNQ2 block inactive, Kir21 conf inh 25%* and HEK293 Tl flux inactive.
For CN1CCN(c2c(/C=N/O)c3ccccc3n2C)CC1 the results were KCNQ2 enhance 1.7 and KCNQ2 block inactive.
Screening COc1ccccc1-c1nnc(Sc2nc([N+](=O)[O-])nn2C)o1 returned KCNQ2 block inactive.
For Cc1c(O)ccc(NS(=O)(=O)c2ccccc2)c1C the results were KCNQ2 block inactive.
Screening CCOC(=O)Cn1c(COc2ccccc2OC)[n+](C)c2ccccc21 returned KCNQ2 enhance 0.52 and KCNQ2 block inactive.

Compound activity (PubChem)
